Laboratory results published in PubChem BioAssay (Tox21).
Records with an inconclusive call do not appear. The source made the active and inactive calls. Unless noted, the call rests on the fitted dose curve; in most records, active means well fitted cell-killing curve with a large enough effect in the repeat runs; inconclusive means weak or mixed curves, or effect the other way; inactive means no such curve, though single readings can be large or run the other way.

Target: Peroxisome proliferator-activated receptor gamma (Homo sapiens) (UniProt P37231)
Assay: qHTS assay to identify small molecule agonists of the peroxisome proliferator-activated receptor gamma (PPARg) signaling pathway (AID 743094; active means well fitted activation curve with a large enough effect in the signal ratio in the repeat runs, not every such curve was filed as active; the % refers to the signal ratio)
Conditions: HEK293H PPARg-UAS-bla, beta-lactamase FRET ratio, 17 h; series mostly up to 57 µM
In short: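 Quantitative HTS agonist mode: stable HEK293H line with UAS-beta-lactamase reporter under PPARg control, 17 h compound exposure at 37C, fluorescence after 1 h FRET substrate loading at room temperature.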

Peroxisome proliferator-activated receptor gamma (Homo sapiens), sequence (P37231 whole entry, looked up): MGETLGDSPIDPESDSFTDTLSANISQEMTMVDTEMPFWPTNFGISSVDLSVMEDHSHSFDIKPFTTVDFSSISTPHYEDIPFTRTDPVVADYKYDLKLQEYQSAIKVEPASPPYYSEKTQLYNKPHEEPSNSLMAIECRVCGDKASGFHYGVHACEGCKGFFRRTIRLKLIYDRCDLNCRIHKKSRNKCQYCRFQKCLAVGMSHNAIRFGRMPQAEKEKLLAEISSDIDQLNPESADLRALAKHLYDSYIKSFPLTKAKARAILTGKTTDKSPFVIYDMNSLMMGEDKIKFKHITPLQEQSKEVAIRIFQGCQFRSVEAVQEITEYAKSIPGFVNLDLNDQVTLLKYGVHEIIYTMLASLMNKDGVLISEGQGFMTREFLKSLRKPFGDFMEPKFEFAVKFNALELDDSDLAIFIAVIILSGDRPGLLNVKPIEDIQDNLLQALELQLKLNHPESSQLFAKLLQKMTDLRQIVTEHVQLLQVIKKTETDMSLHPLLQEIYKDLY

SMILES | outcome
Cc1ccc(S(=O)(=O)NC(=O)NN2CCCCCC2)cc1 | inactive
Nc1ccc(O)c(C(=O)O)c1 | inactive
NC(=O)NC1NC(=O)NC1=O (stereo not drawn) | inactive
OCCc1ccccc1 | inactive
CCOc1ccc(NC(=O)CC(C)O)cc1 (stereo not drawn) | inactive
CC(O)CN(CCN(CC(C)O)CC(C)O)CC(C)O (stereo not drawn) | inactive
O=C(O)c1cc(N=Nc2ccc(S(=O)(=O)Nc3ccccn3)cc2)ccc1O | inactive
NNC(=O)c1ccncc1 | inactive
O=c1ccc2ccccc2o1 | inactive
NC(=O)c1cnccn1 | inactive
CC(=O)OCC(COC(C)=O)OC(C)=O | inactive
CCCCOC(=O)CC(CC(=O)OCCCC)(OC(C)=O)C(=O)OCCCC | inactive
O=C(O)CCCCC(=O)O | inactive
O=C(O)CCCCCCCC(=O)O | inactive
O=C(O)CS | inactive
C/C=C/c1ccc(OC)cc1 | inactive
CCCNC(=O)NS(=O)(=O)c1ccc(Cl)cc1 | inactive
c1ccc2[nH]ccc2c1 | inactive
CC(=O)Nc1nnc(S(N)(=O)=O)s1 | inactive
O=C(O)CCC(=O)O | inactive
CCCN(CCC)S(=O)(=O)c1ccc(C(=O)O)cc1 | inactive
CCCCC(CC)COC(=O)/C=C/c1ccc(OC)cc1 (stereo not drawn) | inactive
COc1ccc2[nH]cc(CCNC(C)=O)c2c1 | inactive
Cn1c(=O)c2[nH]cnc2n(C)c1=O | inactive
Nc1ccc(S(=O)(=O)Nc2nccs2)cc1 | inactive
O=S(=O)(O)c1ccc2cc(O)ccc2c1 | inactive
O=C1NC(=O)c2ccccc21 | inactive
CCCCC1C(=O)N(c2ccccc2)N(c2ccccc2)C1=O | inactive
Cc1cn([C@H]2C[C@H](N=[N+]=[N-])[C@@H](CO)O2)c(=O)[nH]c1=O | inactive
Cc1ccc(O)cc1 | inactive

Target: Peroxisome proliferator-activated receptor gamma (Homo sapiens) (UniProt P37231)
Assay: qHTS assay to identify small molecule antagonists of the peroxisome proliferator-activated receptor gamma (PPARg) signaling pathway (AID 743191; calls by dose curve; further: nearly all actives have a fitted effect of over 30% in size)
Conditions: HEK293H PPARg-UAS-bla, beta-lactamase ratio, antagonist, 17 h; series mostly up to 62.6 µM
In short: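 GeneBLAzer PPARg UAS-bla HEK293H cells carrying a UAS-driven beta-lactamase reporter were plated at 3000 cells/well, preincubated 5 h at 37C, then given compound for 17 h at 37C; LiveBLAzer B/G FRET substrate was read after 1 h at room temperature.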

SMILES | outcome
Cc1ccc(S(=O)(=O)NC(=O)NN2CCCCCC2)cc1 | inactive
Nc1ccc(O)c(C(=O)O)c1 | inactive
NC(=O)NC1NC(=O)NC1=O (stereo not drawn) | inactive
OCCc1ccccc1 | inactive
CCOc1ccc(NC(=O)CC(C)O)cc1 (stereo not drawn) | inactive
CC(O)CN(CCN(CC(C)O)CC(C)O)CC(C)O (stereo not drawn) | inactive
O=C(O)c1cc(N=Nc2ccc(S(=O)(=O)Nc3ccccn3)cc2)ccc1O | inactive
NNC(=O)c1ccncc1 | inactive
O=c1ccc2ccccc2o1 | inactive
NC(=O)c1cnccn1 | inactive
CC(=O)OCC(COC(C)=O)OC(C)=O | inactive
CCCCOC(=O)CC(CC(=O)OCCCC)(OC(C)=O)C(=O)OCCCC | inactive
O=C(O)CCCCCCCC(=O)O | inactive
O=C(O)CS | inactive
CCCNC(=O)NS(=O)(=O)c1ccc(Cl)cc1 | inactive
c1ccc2[nH]ccc2c1 | inactive
CC(=O)Nc1nnc(S(N)(=O)=O)s1 | inactive
O=C(O)CCC(=O)O | inactive
CCCN(CCC)S(=O)(=O)c1ccc(C(=O)O)cc1 | inactive
CCCCC(CC)COC(=O)/C=C/c1ccc(OC)cc1 (stereo not drawn) | inactive
COc1ccc2[nH]cc(CCNC(C)=O)c2c1 | inactive
Nc1ccc(S(=O)(=O)Nc2nccs2)cc1 | inactive
O=S(=O)(O)c1ccc2cc(O)ccc2c1 | inactive
O=C1NC(=O)c2ccccc21 | inactive
CCCCC1C(=O)N(c2ccccc2)N(c2ccccc2)C1=O | inactive
Cc1cn([C@H]2C[C@H](N=[N+]=[N-])[C@@H](CO)O2)c(=O)[nH]c1=O | inactive
Cc1ccc(O)cc1 | inactive

Test system: not listed separately
Assay: qHTS assay to identify small molecule antagonists of the peroxisome proliferator-activated receptor gamma (PPARg) signaling pathway - cell viability counter screen (AID 743194); further: nearly all actives have a fitted effect of over 55% in size
Conditions: PPARg-bla HEK293H viability, CellTiter-Glo luminescence, 17 h, co-treated with 50 nM rosiglitazone; series mostly up to 62.6 µM
In short: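 PPARg-UAS-bla HEK293H cells were plated, rested 5 h at 37 C, then treated with compounds plus rosiglitazone (50 nM final) for 17 h at 37 C; viability was then read by CellTiter-Glo luminescence after 30 min at room temperature.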

SMILES | outcome
C[C@]12C=CC(=O)C=C1CC[C@@H]1[C@@H]2[C@@H](O)C[C@@]2(C)[C@H]1CC[C@]2(O)C(=O)CO | inactive
Cc1ccc(S(=O)(=O)NC(=O)NN2CCCCCC2)cc1 | inactive
Nc1ccc(O)c(C(=O)O)c1 | inactive
NC(=O)NC1NC(=O)NC1=O (stereo not drawn) | inactive
OCCc1ccccc1 | inactive
CC(=O)NS(=O)(=O)c1ccc(N)cc1 | inactive
O=C(O)c1cccc([N+](=O)[O-])c1 | inactive
CCOc1ccc(NC(=O)CC(C)O)cc1 (stereo not drawn) | inactive
CC(O)CN(CCN(CC(C)O)CC(C)O)CC(C)O (stereo not drawn) | inactive
O=C(O)c1cc(N=Nc2ccc(S(=O)(=O)Nc3ccccn3)cc2)ccc1O | inactive
NNC(=O)c1ccncc1 | inactive
O=c1ccc2ccccc2o1 | inactive
NC(=O)c1cnccn1 | inactive
CC(=O)OCC(COC(C)=O)OC(C)=O | inactive
CCCCOC(=O)CC(CC(=O)OCCCC)(OC(C)=O)C(=O)OCCCC | inactive
O=C(O)CCCCC(=O)O | inactive
O=C(O)CCCCCCCC(=O)O | inactive
O=C(O)c1cccnc1 | inactive

SMILES | outcome
O=C(O)CS | inactive
C/C=C/c1ccc(OC)cc1 | inactive
O=C(c1ccccc1)c1ccccc1 | inactive
CCCNC(=O)NS(=O)(=O)c1ccc(Cl)cc1 | inactive
c1ccc2[nH]ccc2c1 | inactive
CC(=O)Nc1nnc(S(N)(=O)=O)s1 | inactive
O=C1CN(/N=C/c2ccc([N+](=O)[O-])o2)C(=O)N1 | inactive
O=C(O)CCC(=O)O | inactive
CCCN(CCC)S(=O)(=O)c1ccc(C(=O)O)cc1 | inactive
CCCCC(CC)COC(=O)/C=C/c1ccc(OC)cc1 (stereo not drawn) | inactive
COc1ccc2[nH]cc(CCNC(C)=O)c2c1 | inactive
Cn1c(=O)c2[nH]cnc2n(C)c1=O | inactive
Nc1ccc(S(=O)(=O)Nc2nccs2)cc1 | inactive
O=S(=O)(O)c1ccc2cc(O)ccc2c1 | inactive
O=C1NC(=O)c2ccccc21 | inactive
CCCCC1C(=O)N(c2ccccc2)N(c2ccccc2)C1=O | inactive
Cc1cn([C@H]2C[C@H](N=[N+]=[N-])[C@@H](CO)O2)c(=O)[nH]c1=O | inactive
Cc1ccc(O)cc1 | inactive
